Our source for the Potency and outcome values is PubChem BioAssay (Tox21).

Results filed as inconclusive are left out. The source made the active and inactive calls. Unless noted, the call rests on the fitted dose curve.

Assay [1] in a line: Nuclear factor erythroid 2-related factor 2/antioxidant responsive element (Nrf2/ARE) small molecule agonists: qHTS cell viability counter screen in human keratinocytes (AID 1919968; active means well fitted cell-killing curve with a large enough effect in the repeat runs; further: nearly all actives have a fitted effect of over 55% in size; further: potency means the concentration at half of the fitted maximal effect). Summed up: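 HaCaT ARE reporter line, 1,500 cells/well; 5 h settle, 37 C/5% CO2; cpd in DMSO pinned; 23 h exposure; CellTiter-Fluor, 1 h; fluorescence.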
(Quantitative high-throughput screening tests each substance at several concentrations.)

Assay [2] is described as follows: Nuclear factor erythroid 2-related factor 2/antioxidant responsive element (Nrf2/ARE) small molecule agonists: luciferase reporter gene qHTS assay in human keratinocytes (AID 1919969). Further: nearly all actives have a fitted effect of over 35% in size. Further: potency means the concentration at half of the fitted maximal effect. On the technique in general: Reporter assays use an easily measured gene product as a stand-in for the process of interest.
In assay [3] the target is Gonadotropin-releasing hormone receptor (Homo sapiens) (UniProt P30968). Briefly: Human gonadotropin-releasing hormone receptor (GnRHR) small molecule agonists, calcium flux assay in GnRHR-HEK293 cells (AID 1920063). Further: nearly all actives have a fitted effect of over 35% in size. Summed up: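 GnRHR-HEK293, 1500 cells/well, 18 h 37 C/5% CO2; Ca dye 1 h 37 C; cpd pinned (DMSO), agonist mode; kinetic FL 480/540, 3 min, 1 s reads; 15 conc, n=3.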
Sequence of Gonadotropin-releasing hormone receptor (Homo sapiens) (P30968 whole entry, looked up): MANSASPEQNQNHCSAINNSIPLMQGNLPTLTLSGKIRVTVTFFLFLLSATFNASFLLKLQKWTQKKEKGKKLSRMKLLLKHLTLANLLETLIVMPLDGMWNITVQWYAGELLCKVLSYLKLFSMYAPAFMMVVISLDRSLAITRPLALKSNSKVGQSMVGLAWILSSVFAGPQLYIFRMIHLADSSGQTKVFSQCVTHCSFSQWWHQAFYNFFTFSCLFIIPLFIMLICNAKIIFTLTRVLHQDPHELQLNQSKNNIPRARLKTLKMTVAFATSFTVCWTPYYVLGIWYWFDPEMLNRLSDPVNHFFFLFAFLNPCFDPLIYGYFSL
A general note: A change in cytosolic calcium serves as a functional read-out for many receptors and channels.

Assay [4] in a line: G protein-coupled receptor (GPCR) small molecule agonists, calcium flux assay: HEK293 wild type cell line counter screen (AID 1920065). Summed up: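 Kinetic fluorescence at Ex/Em 480/540, recorded every second over 3 min, served as the read-out after compound addition. Each compound was tested at 15 concentrations in triplicate on cells pre-loaded with calcium dye for 1 h.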

A short description of assay [5]: p53 small molecule agonists, cell-based qHTS assay with human liver microsomes (AID 1963577).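 Further: p53 response element beta-lactamase reporter cells with liver microsomes plus NADPH.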 The method in brief: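 Reporter activation was measured by LiveBLAzer fluorescence intensity in p53RE-bla cells, which had been exposed to compounds for 16 h at 37 C alongside 0.5 mg/mL human liver microsomes and 0.5 mg/mL NADPH (final concentrations).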
Assay [6] can be described thus: p53 small molecule agonists, cell-based qHTS assay with rat liver microsomes (AID 1963578). Summed up: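 Compound in DMSO added to p53RE-bla cells 5 h post-plating; rat microsomes/NADPH 0.5 mg/mL final; 16 h, 37 C; LiveBLAzer 2 h RT.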
Assay [7] is described as follows: p53 small molecule agonists, cell-based qHTS assay with rat liver microsomes: qHTS cell viability counter screen (AID 1963580). Further: nearly all actives have a fitted effect of over 45% in size. Further: potency means the concentration at half of the fitted maximal effect. Summed up: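 Intracellular ATP, by CellTiter-Glo luminescence, defines viability. HCT-116 p53RE-bla cells, 4,000 per well, were compound-treated in the presence of rat liver microsomes and NADPH for 16 h at 37 C.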
Assay [8] concerns the target 5-hydroxytryptamine receptor 2A (Homo sapiens) (UniProt P28223). As to the kind of experiment: 5-hydroxytryptamine receptor 2A (HTR2A) small molecule antagonists, cell-based qHTS assay (AID 1963586). Further: nearly all actives have a fitted effect of over 45% in size. Further: potency means the concentration at half of the fitted maximal effect. The method in brief: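 Antagonist-mode intracellular calcium assay: DOI (4 nM) added after 5 min compound pre-incubation at room temperature to dye-loaded HTR2A-CHO cells. Fluorescence followed for 3 min, sampled every second.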

For assay [9] the target is unchanged. Briefly: 5-hydroxytryptamine receptor 2A (HTR2A) small molecule agonists, cell-based qHTS assay (AID 1963587). Further: nearly all actives have a fitted effect of over 30% in size. The method in brief: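 Kinetic calcium-flux fluorescence (2 min, 1 sec intervals) after compound addition in agonist mode. HTR2A-CHO cells were cultured 18 h, then dye-loaded 1 h at 37 C.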
For assay [10], the target named is Muscarinic acetylcholine receptor M1 (Homo sapiens) (UniProt P11229). As to the kind of experiment: Cholinergic receptor muscarinic 1 (CHRM1) small molecule antagonists, cell-based qHTS assay (AID 1963588). Further: nearly all actives have a fitted effect of over 40% in size. Further: potency means the concentration at half of the fitted maximal effect. Summed up: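 CHRM1-CHO calcium-flux assay, antagonist mode. Cells were seeded 18 h, dye-loaded 1 h at 37 C and given compound for 5 min at RT, then acetylcholine was added at 50nM. FDSS fluorescence was read 3 min; 15 concentrations, three runs.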
Sequence of Muscarinic acetylcholine receptor M1 (Homo sapiens) (P11229 whole entry, looked up): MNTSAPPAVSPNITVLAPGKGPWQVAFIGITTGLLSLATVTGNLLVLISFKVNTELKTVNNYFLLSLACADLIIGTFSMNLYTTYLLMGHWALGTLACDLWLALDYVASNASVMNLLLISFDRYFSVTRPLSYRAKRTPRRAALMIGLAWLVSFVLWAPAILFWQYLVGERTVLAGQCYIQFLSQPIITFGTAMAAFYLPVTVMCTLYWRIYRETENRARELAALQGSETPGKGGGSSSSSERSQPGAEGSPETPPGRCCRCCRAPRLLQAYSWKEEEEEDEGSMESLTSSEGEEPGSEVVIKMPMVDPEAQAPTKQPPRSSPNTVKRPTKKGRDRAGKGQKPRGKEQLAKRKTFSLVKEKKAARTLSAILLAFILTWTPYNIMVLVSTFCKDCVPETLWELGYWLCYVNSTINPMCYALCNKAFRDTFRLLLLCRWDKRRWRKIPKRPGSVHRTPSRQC

Assay [11] has the same target. Briefly: Cholinergic receptor muscarinic 1 (CHRM1) small molecule agonists, cell-based qHTS assay (AID 1963589). Further: nearly all actives have a fitted effect of over 35% in size. The method in brief: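 Human M1 in stable CHO line; 18 h plating, 1 h dye load 37 C; cpd added (agonist mode); Ca2+ fluorescence kinetic read, 1 s intervals; 15 conc, 3 runs.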
In assay [12] the target is Beta-2 adrenergic receptor (Homo sapiens) (UniProt P07550). Briefly: Adrenergic beta2 receptor (ADRB2) small molecule antagonists, cell-based qHTS assay (AID 1963592). Further: series mostly up to about 92 µM; nearly all actives have a fitted effect of over 50% in size. The method in brief:
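Cells (CHO, stable ADRB2 overexpression) incubated 18-20hr at 37C; compounds added from DMSO; agonist mix (1nM isoproterenol, 100uM IBMX, 25uM Ro-20-1724) added; 0.5hr RT; d2-cAMP and anti-cAMP-cryptate added; 1hr RT; 665/615 nm read.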

The target is the same in assay [13]. Briefly: Adrenergic beta2 receptor (ADRB2) small molecule agonists, cell-based qHTS assay (AID 1963593).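 Further: CHO cells stably overexpressing human ADRB2.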 Summed up:
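CHO cells stably over-expressing ADRB2 were plated overnight at 37C, then dosed with compounds plus a stimulation mix containing 100uM IBMX and 25uM Ro-20-1724 for 0.5hr at room temperature. cAMP was measured by HTRF competition, 1hr.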

In assay [14] the target is D(2) dopamine receptor (Homo sapiens) (UniProt P14416). As to the kind of experiment: Dopamine D2 receptor (DRD2) small molecule agonists, cell-based qHTS assay (AID 1963594). Further: nearly all actives have a fitted effect of over 35% in size. The method in brief: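 cAMP accumulation in DRD2-HEK293 cells measured by HTRF after 1 h detection; compounds added 10 min before NKH477 (200nM […]) forskolin-analogue stimulation, 30 min at room temperature, with Ro20-1724 present at 0.1 mM final.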
Sequence of D(2) dopamine receptor (Homo sapiens) (P14416 whole entry, looked up): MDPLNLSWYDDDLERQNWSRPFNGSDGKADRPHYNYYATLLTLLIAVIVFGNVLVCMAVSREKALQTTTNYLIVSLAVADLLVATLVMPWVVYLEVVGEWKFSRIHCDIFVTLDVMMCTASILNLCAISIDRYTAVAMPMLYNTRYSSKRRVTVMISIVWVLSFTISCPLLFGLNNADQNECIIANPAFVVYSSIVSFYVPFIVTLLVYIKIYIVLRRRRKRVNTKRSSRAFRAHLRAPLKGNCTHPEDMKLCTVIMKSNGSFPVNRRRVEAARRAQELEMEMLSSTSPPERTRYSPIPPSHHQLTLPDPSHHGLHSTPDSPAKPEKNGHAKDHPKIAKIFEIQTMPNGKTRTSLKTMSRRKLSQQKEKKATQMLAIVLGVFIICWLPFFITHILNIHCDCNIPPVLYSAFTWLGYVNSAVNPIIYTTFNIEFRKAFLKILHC

The nature of assay [15]: p53 small molecule agonists, cell-based qHTS assay: qHTS cell viability counter screen (AID 1963581). Further: nearly all actives have a fitted effect of over 45% in size. Further: potency means the concentration at half of the fitted maximal effect. Summed up: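 HCT-116 p53RE-bla cells, 4,000/well, plated 5 h before compound pin transfer; 16 h at 37 C; bla substrate 2 h RT; then CellTiter-Glo, 30 min RT, luminescence.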
A short description of assay [16]: cAMP Responsive Elements (CRE) small molecule agonists, cell-based qHTS assay (AID 1963590). The method in brief: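 HEK 293T CRE-bla, 2,000 cells/well, 18 h preincubation 37 C/5% CO2; cpds (DMSO) pinned, 3 h; LiveBLAzer B/G FRET substrate, 2 h RT.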
Assay [17] is described as follows: cAMP Responsive Elements (CRE) small molecule antagonists, cell-based qHTS assay (AID 1963591; active means well fitted inhibition curve with a large enough effect in the signal ratio in the repeat runs, not every such curve was filed as active; the % refers to the signal ratio). The method in brief: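 Beta-lactamase reporter read by FRET substrate (LiveBLAzer B/G) after 2 h at room temperature. CRE-bla HEK293T cells had received compound plus 0.25 uM (final) NKH477 for 3 h at 37 °C.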
Assay [18] concerns the target D(2) dopamine receptor (Homo sapiens) (UniProt P14416). As to the kind of experiment: Dopamine D2 receptor (DRD2) small molecule antagonists, cell-based qHTS assay (AID 1963595; active means well fitted inhibition curve with a large enough effect in the signal ratio in the repeat runs, with a control signal flat; the % refers to the signal ratio; further: potency means the concentration at half of the fitted maximal effect). Summed up: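 DRD2-HEK293; 0.1 mM Ro20-1724; cpd 10 min RT; NKH477 200 nM + quinpirole 12 nM, 30 min RT; HTRF cAMP (cAMP-d2/anti-cAMP cryptate), 665/620 nm ratio after 1 h.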
Assay [19] can be described thus: p53 small molecule agonists, cell-based qHTS assay with human liver microsomes: qHTS cell viability counter screen (AID 1963579). Further: nearly all actives have a fitted effect of over 45% in size. Further: potency means the concentration at half of the fitted maximal effect. The method in brief: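 HLM-supplemented (0.5 mg/mL final) and NADPH-supplemented (0.5 mg/mL final) p53RE-bla cultures, 4,000 cells per well, were dosed with compounds in DMSO for 16 h at 37 C; luminescent ATP detection (CellTiter-Glo, 30 min, room temperature) quantified surviving cells.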

Assay [20] can be described thus: p53 small molecule agonists, cell-based qHTS assay (AID 1963582; active means well fitted activation curve with a large enough effect in the signal ratio in the repeat runs, not every such curve was filed as active; the % refers to the signal ratio). The method in brief: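 Reporter line: p53RE-bla. Pre-incubation 5 h, 37 C, 5% CO2; compound (DMSO, pin tool) 16 h, 37 C; B/G FRET substrate 2 h RT; fluorescence intensity read.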

Sequence of Beta-2 adrenergic receptor (Homo sapiens) (P07550 whole entry, looked up): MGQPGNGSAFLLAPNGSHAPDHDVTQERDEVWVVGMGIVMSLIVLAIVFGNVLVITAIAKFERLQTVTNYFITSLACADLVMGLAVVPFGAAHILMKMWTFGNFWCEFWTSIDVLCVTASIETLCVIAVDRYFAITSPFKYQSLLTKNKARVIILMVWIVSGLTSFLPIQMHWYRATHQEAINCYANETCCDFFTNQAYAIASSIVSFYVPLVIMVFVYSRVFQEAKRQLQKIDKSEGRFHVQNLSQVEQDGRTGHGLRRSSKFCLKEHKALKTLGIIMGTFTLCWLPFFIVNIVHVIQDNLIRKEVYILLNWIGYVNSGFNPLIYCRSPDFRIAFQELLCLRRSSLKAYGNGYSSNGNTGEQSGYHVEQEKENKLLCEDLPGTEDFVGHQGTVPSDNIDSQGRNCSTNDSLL
Sequence of 5-hydroxytryptamine receptor 2A (Homo sapiens) (P28223 whole entry, looked up): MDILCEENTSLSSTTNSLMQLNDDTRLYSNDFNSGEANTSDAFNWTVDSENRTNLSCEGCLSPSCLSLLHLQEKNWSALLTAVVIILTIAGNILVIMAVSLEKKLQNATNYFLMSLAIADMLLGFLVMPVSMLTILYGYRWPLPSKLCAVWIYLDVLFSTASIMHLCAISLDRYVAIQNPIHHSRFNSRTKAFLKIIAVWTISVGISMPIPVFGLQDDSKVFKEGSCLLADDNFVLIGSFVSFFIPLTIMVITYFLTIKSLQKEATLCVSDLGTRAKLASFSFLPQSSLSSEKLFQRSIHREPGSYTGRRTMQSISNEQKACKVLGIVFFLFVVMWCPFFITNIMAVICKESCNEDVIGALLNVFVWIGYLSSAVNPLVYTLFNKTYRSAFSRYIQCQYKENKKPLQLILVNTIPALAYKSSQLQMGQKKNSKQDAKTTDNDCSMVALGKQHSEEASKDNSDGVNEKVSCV

Take `Cc1c(Cl)cccc1Nc1ccccc1C(=O)O`: the Potency result in assay [1], in [2], in assay [3], in assay [5], in assay [6] and in [7] was “inactive” throughout. For the same molecule, the Potency entry in assay [9], in [11], in assay [12], in assay [13] and in assay [14] was “inactive” in each case. For the same molecule, the result in assay [4] was inactive. Further, the Potency in assay [8] was 16.3 µM (active); in assay [10], 4.6 µM (active).

For the molecule `CCN(CC)C(=O)N1CCN(C)CC1`, the Potency entry in [1], in assay [2], in [3], in assay [5], in [6] and in assay [7] was “inactive” in each case. The Potency result in assay [15], in assay [8], in [9], in assay [10], in assay [11] and in assay [16] was “inactive” each time. The Potency entry in [17], in assay [12], in assay [13], in assay [14] and in assay [18] was “inactive” in each case. For the same molecule, the outcome in assay [4] was inactive.

On to `Cc1c(C2(c3cc(Br)c(O)c(Br)c3C)OS(=O)(=O)c3ccccc32)cc(Br)c(O)c1Br`, for which the figures for the Potency in [1] and in [15] were 21 µM (active) and 22.3 µM (active), respectively. The Potency entry in assay [2], in assay [3], in [5], in assay [19], in assay [7] and in [8] was “inactive” each time. Further, the Potency result in assay [9], in [10], in assay [11] and in [17] was “inactive” in each case. The result in assay [4] was inactive.

Take `Cc1oc(-c2ccccc2)nc1CCOc1ccc(C[C@H](Nc2ccccc2C(=O)c2ccccc2)C(=O)O)cc1`: the Potency in assay [1] is 30.6 µM (active); in [19], 28.9 µM (active); in [7], 45.8 µM (active); in assay [15] it was 20.4 µM (active). Besides, the Potency result in assay [2], in [3], in assay [5], in assay [6], in assay [8] and in [9] was “inactive” each time. For the same molecule, the Potency entry in [10], in [12], in [13], in assay [14] and in assay [18] was “inactive” throughout. Also, the outcome in assay [4] was inactive.

Regarding `CCCCCCCCCCCC[N+](C)(C)CCCCCCCCCCCC`, the values for the Potency in assay [1], in assay [7] and in assay [18] were 24.3 µM (active), 40.8 µM (active) and 43.3 µM (active), respectively. Moreover, the Potency result in [2], in [3], in [5], in [6], in assay [19] and in [15] was “inactive” throughout. Besides, the Potency result in [8], in assay [9], in assay [10], in [11], in assay [12] and in [14] was “inactive” throughout. Also, the outcome in assay [4] was inactive.

Regarding `CC(C)(C)NSc1nc2ccccc2s1`, the Potency entry in assay [1], in [3], in [5], in assay [6], in assay [19] and in assay [7] was “inactive” throughout. Also, the Potency entry in assay [20], in [9], in assay [10], in assay [11], in assay [16] and in assay [17] was “inactive” in each case. In addition, the Potency entry in assay [14] and in assay [18] was “inactive” throughout. For the same molecule, in assay [2], the Potency is 24.8 µM (active). In assay [4], the outcome was inactive.

Regarding `O=C(CCCCCCCCC#CI)Oc1ccccc1`, the Potency result in [1], in [2], in [3], in assay [5], in assay [6] and in [7] was “inactive” in each case. Besides, the Potency result in assay [15], in [20], in assay [8], in [9], in [10] and in assay [11] was “inactive” in each case. Besides, the Potency entry in [17], in assay [12], in assay [13] and in [14] was “inactive” throughout. Further, in assay [4], the result was inactive.

For the molecule `CCCCCCCCCCCCCCCC/C=C/C1CC(=O)OC1=O` (stereo unspecified), the Potency result in assay [1], in assay [2], in assay [3], in [5], in assay [6] and in [19] was “inactive” in each case. Also, the Potency entry in [7], in [15], in [8], in [9], in assay [10] and in assay [11] was “inactive” throughout. Also, the Potency entry in assay [17], in assay [14] and in assay [18] was “inactive” throughout. Moreover, the outcome in assay [4] was inactive.

As to `CC1=NC(C)OC1C` (stereo unspecified), the Potency entry in assay [1], in [3], in assay [5], in assay [6], in assay [19] and in [15] was “inactive” in each case. For the same molecule, the Potency entry in assay [8], in [9], in assay [10], in [11], in [12] and in assay [14] was “inactive” in each case. For the same molecule, the Potency result in [18] is “inactive”. Moreover, the Potency in assay [2] was 61.1 µM (active). For the same molecule, the result in assay [4] was inactive.
